Screens as filed in PubChem BioAssay.
KB-3-1 cytotox: qHTS assay for MDR1-selective chemotherapeutics: Primary screen using the parental adenocarcinoma cell KB-3-1; KB-3-1 viability, CellTiter-Glo ATP luminescence, 72 h; 1.4% of 400,000 active; AID 1347075, 2019; Potency, µM (titrated, usually from 46.1 µM), hits mostly cytotoxic; further: potency means the concentration at half of the fitted maximal effect; on the % scale 0 is the no-effect control and ±100 the full control effect; nearly all actives have a fitted effect of over 60% in size
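Cells are dispensed, compounds pinned in, plates held at 37 °C for 72 h, then CellTiter-Glo is added and luminescence read after 10 minutes. Cell line: parental KB-3-1 in phenol-red-free DMEM, 10% FBS.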
MCF10A rereplic: A quantitative high throughput screen for small molecules that induce DNA re-replication in MCF 10a normal breast cells; MCF 10A DNA re-replication, Hoechst nuclear intensity, 48 h; Potency, µM (highest dose often 46.1 µM), without a hit: top-dose activity, positive = re-replication, actives largely listed as activators; 2.9% of 350,000 active; further: potency means the concentration at half of the fitted maximal effect; % of control where 0% means no effect; nearly all actives have a fitted effect of over 50% in size
KB-V1 cytotox: qHTS assay for MDR1-selective chemotherapeutics: Primary screen using the drug-selected MDR subline cells KB-V1; 3.4% of 400,000 active; KB-V1 MDR cells viability, CellTiter-Glo, 72 h; Potency, µM (doses to about 46.1 µM), hits mostly cytotoxic; further: potency means the concentration at half of the fitted maximal effect; on the % scale 0 is the no-effect control and ±100 the full control effect; nearly all actives have a fitted effect of over 60% in size
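Following 72 h at 37 degrees C with compound, KB-V1 cell viability was read by CellTiter-Glo luminescence, medium being phenol-red-free DMEM plus 10% FBS; concentration-response parameters came from normalized, curve-fitted qHTS data.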
DRD3 agonist: qHTS of D3 Dopamine Receptor Agonist: qHTS; 0.58% of 410,000 active; max activation, %; D3R DiscoveRx beta-arrestin cells, luminescence, 90 min; AID 652048, 2013; D(3) dopamine receptor (Homo sapiens), P35462; in the data active means max activation above about 30%; further: 0% is about no effect
Target sequence (P35462 whole entry, looked up): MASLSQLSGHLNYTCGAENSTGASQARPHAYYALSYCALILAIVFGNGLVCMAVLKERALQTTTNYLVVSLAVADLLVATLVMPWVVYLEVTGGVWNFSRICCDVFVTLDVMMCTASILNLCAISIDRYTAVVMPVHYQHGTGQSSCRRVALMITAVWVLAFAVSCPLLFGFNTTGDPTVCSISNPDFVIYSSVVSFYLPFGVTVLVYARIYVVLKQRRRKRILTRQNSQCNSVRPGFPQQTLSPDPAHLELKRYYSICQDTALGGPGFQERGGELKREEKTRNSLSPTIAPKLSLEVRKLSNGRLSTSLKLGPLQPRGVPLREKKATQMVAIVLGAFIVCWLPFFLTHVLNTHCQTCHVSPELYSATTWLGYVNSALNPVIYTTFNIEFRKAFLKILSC
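Agonist mode: compounds and dopamine controls were applied to plated cells for 90 min at 37 degrees C after an overnight attachment at 1500 cells/well. Luminescent read-out followed 30 - 60 minutes at room temperature with DiscoveRx detection reagent.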
SW480 rerep: A quantitative high throughput screen for small molecules that induce DNA re-replication in SW480 colon adenocarcinoma cells; Potency, µM (titrated, usually from 46.1 µM), for inactives: at the top dose re-replication activation, hits mostly activators; 1.8% of 340,000 active; SW480 DNA re-replication, Hoechst DNA content imaging, 48 h; further: potency means the concentration at half of the fitted maximal effect; % of control where 0% means no effect; nearly all actives have a fitted effect of over 55% in size
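Readout is total intensity of Hoechst-stained nuclei, excited at 405 nm and collected at 500-530 nm. Compound treatment lasted 48 hr at 37 C in 5% CO2 before staining.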
DRD3 antagonist: qHTS of D3 Dopamine Receptor Antagonist: qHTS. D3R cells, DiscoveRx beta-arrestin luminescence, antagonist mode; stronger effect = lower value. max response, negative = inhibition, %. 2.5% of 360,000 active; in the data active means max response below about -50%; inconclusive means no clear call, values can overlap the other calls; further: on the % scale 0 is the no-effect control and ±100 the full control effect
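Cells expressing the human receptor were seeded at 1500 cells/well, incubated overnight at 37 degrees C in 5% CO2, then exposed to library compounds with dopamine controls for 90 minutes at 37 degrees C before luminescent detection.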
Numbers without * were called inactive. A selection: hits, their analogues and other compounds. The true share with any hit is near 8.9%. Unless noted, the call rests on the fitted dose curve; in most records, active means well fitted curve in the direction sought with a large enough effect; inconclusive means small, poorly fitted or top-dose-only effect, or another doubt; inactive means no such curve, though single readings can be large; an effect the other way counts as inactive or inconclusive.

For COc1ccc(OCC(=O)NC2CCCc3ccccc32)cc1 (centres undefined) the results were KB-3-1 cytotox inactive, MCF10A rereplic -3%, KB-V1 cytotox inactive, DRD3 agonist -8, SW480 rerep -28% and DRD3 antagonist -3.
`COc1cc(/C=N/N=C/c2cc(OC)c(O)c(OC)c2)cc(OC)c1O` gave KB-3-1 cytotox inactive, MCF10A rereplic 4%, KB-V1 cytotox inactive, DRD3 agonist -2, SW480 rerep -86% and DRD3 antagonist -25.
For CN(Cc1ccccc1)S(=O)(=O)c1ccc(-c2cnc(C3CC3)o2)cc1 the results were KB-3-1 cytotox inactive, KB-V1 cytotox inactive and DRD3 agonist 4.
Cc1ccc(C(=O)Sc2cccccc2=O)cc1 was read as KB-3-1 cytotox inconclusive, MCF10A rereplic 2.1µM*, KB-V1 cytotox 2.6µM*, DRD3 agonist -31, SW480 rerep inconclusive and DRD3 antagonist -94*.
`Cc1sc2ncnc(SCC(=O)c3ccc4c(c3)OCCO4)c2c1-c1ccccc1` gave KB-3-1 cytotox inactive, MCF10A rereplic 12%, KB-V1 cytotox 16µM*, DRD3 agonist 8 and DRD3 antagonist 11.
CCCCC[n+]1ccn(C2=C([O-])c3ccccc3C(=O)/C2=N\S(=O)(=O)c2ccccc2)c1 was read as KB-3-1 cytotox inconclusive, MCF10A rereplic 19%, KB-V1 cytotox inactive, DRD3 agonist -6, SW480 rerep 11µM* and DRD3 antagonist inconclusive.
Screening O=c1c2cccnc2[nH]c(=S)n1CCCN1CCN(c2ccccc2F)CC1 returned KB-3-1 cytotox 13µM*, MCF10A rereplic inconclusive, KB-V1 cytotox inactive, DRD3 agonist 7, SW480 rerep -1% and DRD3 antagonist -55*.
Screening CCC12CN3CC(C)(CN(C1)C3c1ccc(O)cc1O)C2=O (centres undefined) returned KB-3-1 cytotox inactive, KB-V1 cytotox inactive and DRD3 agonist 2.
NC(=O)c1cccc(-c2ccnc3c2CC(C(=O)NCCC(F)(F)F)O3)c1 (centres undefined) was read as KB-3-1 cytotox inactive, KB-V1 cytotox inactive, DRD3 agonist -5 and DRD3 antagonist 0.
Screening O=C(COc1ccc(Cl)cc1)OCCNC12CC3CC(CC(C3)C1)C2 returned MCF10A rereplic 5%, DRD3 agonist 4 and SW480 rerep 4%.
`O=C1NC(c2ccccc2)C(C(=O)c2cccs2)=C1O` (centres undefined) gave KB-3-1 cytotox inactive, MCF10A rereplic 0%, KB-V1 cytotox inactive, DRD3 agonist -10, SW480 rerep 7% and DRD3 antagonist -58*.
For CC1CCCN(c2ncnc3c2nc2n3CCCCC2)C1 (centres undefined) the results were KB-3-1 cytotox inactive, KB-V1 cytotox inactive and DRD3 agonist 9.
For CCN1C(=O)[C@H]2[C@@H](c3ccc(-c4ccc(C(C)=O)cc4)c(OC)c3)N[C@@](Cc3ccccc3)(C(=O)OC)[C@H]2C1=O the results were KB-3-1 cytotox inactive, MCF10A rereplic 20%, KB-V1 cytotox inactive, DRD3 agonist -8, SW480 rerep 20% and DRD3 antagonist -59*.
`Cc1cc(C)nc(NC(=O)CSc2nnnn2-c2ccccc2)n1` gave KB-3-1 cytotox inactive, MCF10A rereplic 1%, KB-V1 cytotox 21µM*, DRD3 agonist -2, SW480 rerep -2% and DRD3 antagonist 7.
`CC1=C(C(=O)Nc2ccccc2C)C(c2cccnc2)n2nc(SCc3ccccc3F)nc2N1` (centres undefined) gave KB-3-1 cytotox inactive, KB-V1 cytotox inactive and DRD3 agonist -6.
